Results on 21 molecules are retold here after PubChem BioAssay.

Active and inactive are the calls of the source. The rule behind the calls is not given here.

What is called inhibition is the share of the control response that was lost under treatment.

Pantothenate synthetase (Mycobacterium tuberculosis (strain ATCC 25618 / H37Rv)), sequence (P9WIL5 whole entry, looked up): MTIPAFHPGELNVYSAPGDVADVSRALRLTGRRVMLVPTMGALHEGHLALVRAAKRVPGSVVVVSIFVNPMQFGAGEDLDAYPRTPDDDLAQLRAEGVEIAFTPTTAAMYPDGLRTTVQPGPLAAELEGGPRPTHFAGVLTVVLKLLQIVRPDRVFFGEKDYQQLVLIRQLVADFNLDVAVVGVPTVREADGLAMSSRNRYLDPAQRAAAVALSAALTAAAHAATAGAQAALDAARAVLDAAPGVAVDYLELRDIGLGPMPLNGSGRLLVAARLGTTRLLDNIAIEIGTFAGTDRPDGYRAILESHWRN

The test concerns the target Pantothenate synthetase (Mycobacterium tuberculosis (strain ATCC 25618 / H37Rv)) (UniProt P9WIL5). The experiment in a line: Recombinant Mtb pantothenate synthetase (PanC) inhibitors, coupled enzyme, confirmatory (AID 375).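 Note: 0% = full reaction with vehicle and 100% = no enzyme background.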 The note with it: coupled enzyme assay; at 10 µM, active compounds read high.
For `CCOC(=O)c1c(NC(=O)OC)sc(C(=O)N(C)C)c1C`, the inhibition is 1% (inactive). Next, `O=C(Nc1ccc2c(c1)OCO2)c1ccc(CN2CCOCC2)cc1`: 1% (inactive); `Clc1ccc(C2=Nn3c(nnc3-c3n[nH]c4c3CCC4)SC2)cc1Cl`: 0% (inactive). As for `COc1ccccc1NC(=O)c1cc2n(n1)C(C(F)(F)F)CC(c1ccc3c(c1)OCO3)N2` (stereo unspecified), the inhibition is 0% (inactive). The figure for `N#Cc1c(SCC(=O)N2CCOCC2)nsc1SCC(=O)N1CCOCC1` is 0% (inactive); for `Cc1ccccc1NC(=O)NCCCN1CCN(C2CCCCC2)CC1` it is 0% (inactive); for `O=C(c1ccc2nc(N3CCOCC3)sc2c1)N1CCCC1` it is 13% (inactive). For the molecule `Cc1cccc(N(C)C(=S)Oc2ccc3ccccc3c2)c1`, the inhibition was 7% (inactive). In the case of `Cc1cc(C)c2oc(=O)cc(CN3CCOCC3)c2c1`, the inhibition was 0% (inactive). Next, `COC(=O)Cn1c(=O)c2c(nc(Br)n2CC(=O)OC)n(C)c1=O`: 0% (inactive); `CN1CCN(C2=Nc3ccccc3Oc3ccc(Cl)cc32)CC1`: 4% (inactive). The figure for `CCOC(=O)C1CCCN(C(=O)c2cn(C)c(=O)c3cc(OC)c(OC)cc23)C1` (stereo unspecified) is 0% (inactive); for `CC(=O)n1cc(-c2ccncc2)c2ccccc21` it is 0% (inactive).

Consider `C=CCOc1ccccc1/C=c1\sc2nc(=O)c(C)nn2c1=O`, for which the inhibition is 0% (inactive). For the molecule `Cc1cccc(N2C(=O)CC(N3CCN(C(=O)c4ccccc4)CC3)C2=O)c1` (stereo unspecified), the inhibition is 5% (inactive). Next, `O=C(O)c1cccc(COCC(F)(F)C(F)F)c1`: 0% (inactive).

As for `CCC(Sc1nc2sc(C(=O)OC)c(C)c2c(=O)n1N)C(=O)NCC1CCCO1` (stereo unspecified), the inhibition is 4% (inactive). In the case of `Cc1cc2ncc(C(=O)Nc3ccccc3)c(C)n2n1`, the inhibition was 7% (inactive). The figure for `Cc1ccc(S(=O)(=O)Cn2nnnc2CN(Cc2ccco2)CC2CCCO2)cc1` (stereo unspecified) is 3% (inactive); for `CCCNS(=O)(=O)c1ccc(C(=O)NCC2CCCO2)cc1` (stereo unspecified) it is 0% (inactive); for `O=C(CN1CCOCC1)N1CCN(C(=O)CN2CCOCC2)CC1` it is 6% (inactive).
